“And” between values parts separate entries of the source, which are not always exact repeats. Identical values can stand only once. Records with an inconclusive call do not appear. Some structures have more than one record in an assay (separate samples or runs), and their calls can disagree. The source made the active and inactive calls. How the source made its calls, unless noted: active means hit-call score of the fitted dose curve at least 0.9, where 1 is the maximum; inconclusive means response in the unintended direction; inactive means score below 0.9.
Assays:
[1] = tested on: frog Estrogen Receptor (ER2), gene 100174814; experiment: ATG_frER2_XSP2: Attagene TRANS-FACTORIAL Multi-Species (XSP2) HepG2 Assay for frog Estrogen Receptor (ER2) (AID 2283828)
Method in brief: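 Read-out: reporter transcript levels by RT-PCR with 6-FAM primer extension, HpaI digestion and capillary electrophoresis, scored as induction over DMSO control. Transfected HepG2 carrying Xenopus ER2–GAL4 chimera; compounds incubated 24 h.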

[2] = target: Peroxisome proliferator-activated receptor gamma (Homo sapiens) (UniProt P37231); experiment: ATG_hPPARg_XSP2: Attagene TRANS-FACTORIAL Multi-Species (XSP2) HepG2 Assay for human Peroxisome Proliferator-activated Receptor gamma (PPARg) (AID 2283829);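 further: actives raise reporter mRNA above DMSO so AC50 reflects PPARg activation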
Method in brief: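 Human HepG2 cells carried transiently transfected Gal4 reporter units and were treated with chemical for 24 h alongside androgen-receptor stimulants (3 nM 6-alpha-fluorotestosterone, 1.5 nM norgestrel). Reporter transcripts were detected by RT-PCR with capillary electrophoresis, analysed in the positive direction against DMSO.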

[3] = target: mouse Peroxisome Proliferator-activated Receptor gamma (PPARg), Pparg (gene 19016) (UniProt P37238); experiment: ATG_mPPARg_XSP2: Attagene TRANS-FACTORIAL Multi-Species (XSP2) HepG2 Assay for mouse Peroxisome Proliferator-activated Receptor gamma (PPARg) (AID 2283830);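 further: hits are gains in reporter mRNA above DMSO so AC50 marks activation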
Method in brief: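 Multiplexed TRANS reporter readout: after 24 h chemical exposure of transfected HepG2 cells (with 3 nM 6-alpha-fluorotestosterone, 1.5 nM norgestrel present), RNA reverse-transcribed, amplified, 6-FAM-labelled and resolved by capillary electrophoresis; mouse PPARg-Gal4 induction scored against DMSO.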

[4] = target: zebrafish Thyroid Hormone Receptor alpha (TRa), thraa (gene 30670) (UniProt Q98867); experiment: ATG_zfTRa_XSP2: Attagene TRANS-FACTORIAL Multi-Species (XSP1) HepG2 Assay for zebrafish Thyroid Hormone Receptor alpha (TRa) (AID 2283832);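 further: actives raise zebrafish TRa-Gal4 reporter transcript above DMSO baseline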
Method in brief: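 Readout is reporter mRNA induction, quantified by RT-PCR and capillary electrophoresis with fluorescent labelling, after 24 h compound exposure of transiently transfected HepG2 cells carrying NR-Gal4 chimera reporters. Activity fitted upward relative to DMSO.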

[5] = tested on: zebrafish Peroxisome Proliferator-activated Receptor gamma (PPARg), gene 557037; experiment: ATG_zfPPARg_XSP2: Attagene TRANS-FACTORIAL Multi-Species (XSP2) HepG2 Assay for zebrafish Peroxisome Proliferator-activated Receptor gamma (PPARg) (AID 2283833);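 further: reporter mRNA from a zebrafish PPARg GAL4 chimera measured by RT-PCR and capillary electrophoresis; actives increase reporter signal over DMSO so AC50 reflects activation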
Method in brief: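 HepG2, transient MRTU transfection, 24 h compound; zfPPARg-GAL4 reporter mRNA by RT-PCR + capillary electrophoresis; gain-of-signal vs DMSO.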

[6] = tested on: turtle Thyroid Hormone Receptor, alpha (TRa), gene 101949057; experiment: ATG_trTRa_XSP2: Attagene TRANS-FACTORIAL Multi-Species (XSP1) HepG2 Assay for turtle Thyroid Hormone Receptor, alpha (TRa) (AID 2283834);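 further: hits raise reporter mRNA over the DMSO baseline so AC50 marks activators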
Method in brief: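 Multiplexed TRANS reporter assay; HepG2 carrying NR-Gal4 constructs treated 24 h. mRNA of the GAL4-UAS reporter quantified via labelled RT-PCR fragments on a genetic analyzer, vs DMSO negative control.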

[7] = ATG_M_61_XSP2: Attagene TRANS-FACTORIAL Multi-Species (XSP2) HepG2 Assay for M61 Transcription Factor (Internal Marker) (AID 2283835; active means hit-call score of the fitted dose curve at least 0.9, where 1 is the maximum; inactive means score below 0.9;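 further: active means a rise in signal above the DMSO baseline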)
Method in brief: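 Internal background marker, read as RT-PCR/capillary-electrophoresis reporter mRNA 24 h post-dose in transiently transfected HepG2 cells. Androgen receptor stimulated with 3 nM 6-alpha-fluorotestosterone plus 1.5 nM norgestrel; gain of signal versus DMSO analysed.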

[8] = target: zebrafish Thyroid Hormone Receptor beta (TRb), thrb (gene 30607) (UniProt Q9PVE4); experiment: ATG_zfTRb_XSP2: Attagene TRANS-FACTORIAL Multi-Species (XSP1) HepG2 Assay for zebrafish Thyroid Hormone Receptor beta (TRb) (AID 2283836)
Method in brief: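 Reporter transcripts were measured by RT-PCR with fluorescent primer extension and capillary electrophoresis, 24 h after chemical dosing of transiently transfected HepG2 cells. Activity was scored as upward signal versus DMSO baseline.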

[9] = ATG_XTT_Cytotoxicity_XSP2: Cytotoxicity Assessment in the Attagene TRANS-FACTORIAL Multi-Species (XSP2) HepG2 Assay (AID 2283837)
Method in brief: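 XTT-based cell number read-out in human HepG2 liver cells carrying transfected reporter units, measured 24 h after chemical dosing. Activity is signal loss versus DMSO baseline.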

[10] = target: human Thyroid hormone Receptor alpha (TRa), THRA (gene 7067) (UniProt P10827); experiment: ATG_hTRa_XSP2: Attagene TRANS-FACTORIAL Multi-Species (XSP2) HepG2 Assay for human Thyroid hormone Receptor alpha (TRa) (AID 2283838)
Method in brief: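 Gain-of-signal in reporter mRNA, relative to DMSO, after 24 h dosing of transfected HepG2; quantitation by RT-PCR fragment analysis on capillary electrophoresis.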

Measured: AC50

Peroxisome proliferator-activated receptor gamma (Homo sapiens), sequence (P37231 whole entry, looked up, the tested form may be a part): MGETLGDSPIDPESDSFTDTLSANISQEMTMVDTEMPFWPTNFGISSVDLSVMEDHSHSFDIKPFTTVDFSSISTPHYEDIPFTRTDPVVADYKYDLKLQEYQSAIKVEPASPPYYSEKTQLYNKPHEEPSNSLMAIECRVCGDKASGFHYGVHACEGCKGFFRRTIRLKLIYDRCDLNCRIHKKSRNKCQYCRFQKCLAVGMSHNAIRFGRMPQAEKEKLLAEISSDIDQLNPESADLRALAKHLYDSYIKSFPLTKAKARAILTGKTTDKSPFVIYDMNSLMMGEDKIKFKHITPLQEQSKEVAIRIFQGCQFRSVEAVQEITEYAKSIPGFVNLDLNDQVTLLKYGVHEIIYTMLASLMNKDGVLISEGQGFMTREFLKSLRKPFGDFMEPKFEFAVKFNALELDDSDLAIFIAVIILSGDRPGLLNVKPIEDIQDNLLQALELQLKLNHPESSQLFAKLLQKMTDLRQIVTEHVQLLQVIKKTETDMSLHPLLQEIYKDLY
zebrafish Thyroid Hormone Receptor beta (TRb), thrb (gene 30607), sequence (Q9PVE4 whole entry, looked up): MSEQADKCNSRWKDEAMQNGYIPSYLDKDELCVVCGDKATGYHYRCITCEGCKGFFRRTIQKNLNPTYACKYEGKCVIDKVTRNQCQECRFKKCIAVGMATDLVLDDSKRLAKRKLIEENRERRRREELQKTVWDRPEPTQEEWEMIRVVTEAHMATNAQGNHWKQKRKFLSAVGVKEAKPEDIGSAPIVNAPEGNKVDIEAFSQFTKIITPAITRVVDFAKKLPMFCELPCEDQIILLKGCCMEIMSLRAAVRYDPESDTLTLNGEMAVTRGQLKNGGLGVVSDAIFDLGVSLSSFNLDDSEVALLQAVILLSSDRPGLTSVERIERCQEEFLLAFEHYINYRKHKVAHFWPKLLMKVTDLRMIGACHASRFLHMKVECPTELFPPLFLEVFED
mouse Peroxisome Proliferator-activated Receptor gamma (PPARg), Pparg (gene 19016), sequence (P37238 whole entry, looked up, the tested form may be a part): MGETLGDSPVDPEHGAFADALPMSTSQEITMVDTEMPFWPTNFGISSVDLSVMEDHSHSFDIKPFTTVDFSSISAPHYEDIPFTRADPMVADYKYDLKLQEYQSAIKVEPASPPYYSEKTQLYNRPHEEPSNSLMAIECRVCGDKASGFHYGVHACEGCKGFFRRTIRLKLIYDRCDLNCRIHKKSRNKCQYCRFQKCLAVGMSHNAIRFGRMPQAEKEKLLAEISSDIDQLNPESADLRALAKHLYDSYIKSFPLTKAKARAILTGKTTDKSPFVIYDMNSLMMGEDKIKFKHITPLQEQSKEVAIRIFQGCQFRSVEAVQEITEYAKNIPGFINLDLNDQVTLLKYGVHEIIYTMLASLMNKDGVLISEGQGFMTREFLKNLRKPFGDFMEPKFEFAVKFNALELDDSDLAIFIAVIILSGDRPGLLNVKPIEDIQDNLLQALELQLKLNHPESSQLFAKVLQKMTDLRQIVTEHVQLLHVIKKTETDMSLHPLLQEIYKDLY
human Thyroid hormone Receptor alpha (TRa), THRA (gene 7067), sequence (P10827 whole entry, looked up, the tested form may be a part): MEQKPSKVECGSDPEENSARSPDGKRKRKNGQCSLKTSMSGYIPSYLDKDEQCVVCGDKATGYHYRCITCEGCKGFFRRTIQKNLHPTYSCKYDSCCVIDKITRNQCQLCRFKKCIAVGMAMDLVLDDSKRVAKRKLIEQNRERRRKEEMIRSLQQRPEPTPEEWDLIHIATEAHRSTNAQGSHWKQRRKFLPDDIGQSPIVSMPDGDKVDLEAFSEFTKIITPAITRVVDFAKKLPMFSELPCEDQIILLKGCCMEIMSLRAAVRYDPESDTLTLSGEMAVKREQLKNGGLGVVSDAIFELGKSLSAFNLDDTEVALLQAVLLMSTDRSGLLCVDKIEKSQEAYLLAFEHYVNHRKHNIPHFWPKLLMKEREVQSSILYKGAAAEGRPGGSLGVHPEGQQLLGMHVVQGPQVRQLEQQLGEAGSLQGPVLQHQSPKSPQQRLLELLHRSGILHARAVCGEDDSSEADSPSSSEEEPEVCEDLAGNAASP
zebrafish Thyroid Hormone Receptor alpha (TRa), thraa (gene 30670), sequence (Q98867 whole entry, looked up, the tested form may be a part): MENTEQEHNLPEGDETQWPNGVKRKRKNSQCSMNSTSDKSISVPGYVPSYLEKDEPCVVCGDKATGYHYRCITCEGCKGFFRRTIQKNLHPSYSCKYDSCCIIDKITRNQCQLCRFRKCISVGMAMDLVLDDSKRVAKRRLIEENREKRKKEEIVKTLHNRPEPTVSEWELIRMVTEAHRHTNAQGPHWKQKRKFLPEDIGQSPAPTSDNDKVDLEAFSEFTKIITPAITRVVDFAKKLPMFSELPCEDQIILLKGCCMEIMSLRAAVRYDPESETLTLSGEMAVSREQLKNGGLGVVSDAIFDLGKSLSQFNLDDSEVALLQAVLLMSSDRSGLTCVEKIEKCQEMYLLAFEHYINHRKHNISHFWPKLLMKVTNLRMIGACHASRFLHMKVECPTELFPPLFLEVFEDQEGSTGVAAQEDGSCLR

O=[N+]([O-])c1ccc(Oc2ccc(Cl)cc2Cl)cc1
active: [1] 27 µM | [2] 16 µM and 10.8 µM | [3] 16.9 µM and 27.2 µM
inactive: [1] | [4] | [5] | [6] | [7] | [8] | [9] | [10]

CCCCCOC(=O)c1ccccc1C(=O)OCCCCC
inactive: [6]
active: [2] 19.8 µM | [3] 62.9 µM | [5] 174 µM

C[C@]12C=CC3=C4CCC(=O)C=C4CC[C@H]3[C@@H]1CC[C@@H]2O
inactive: [2] | [3] | [4] | [7]

Clc1ccc(C(c2ccc(Cl)cc2)C(Cl)Cl)cc1
inactive: [2] | [3] | [4] | [5] | [7]
active: [1] 5.5 µM

CCC[CH2][Sn]([Cl])([CH2]CCC)[CH2]CCC
not listed: [2] | [3] | [9]
inactive: all other assays above

Clc1ccc(C(c2ccc(Cl)cc2)C(Cl)(Cl)Cl)cc1
active: [1] 30.9 µM | [3] 100 µM
not listed: [6] | [9]
inactive: all other assays above

CCC(C)c1ccc(O)cc1 (centres undefined)
active: [1] 9.87 µM and 3.44 µM | [3] 59.5 µM and 135 µM
not listed: [2]
inactive: all other assays above

Oc1ccc2ccc3cccc4ccc1c2c34
active: [1] 8.67 µM and 1.64 µM | [3] 23.4 µM and 3.75 µM | [9] 151 µM
not listed: [2] | [10]
inactive: all other assays above

c1ccc2c(c1)-c1cccc3cccc-2c13
active: [1] 33.4 µM and 25.2 µM | [2] 21.6 µM
inactive: [2] | [3] | [4] | [5] | [6] | [7] | [8] | [9] | [10]

CC(C)(C)C(O)(CCc1ccc(Cl)cc1)Cn1cncn1 (centres undefined)
inactive: all assays above

CCCCOC(=O)c1ccccc1C(=O)OCc1ccccc1
active: [1] 24.7 µM | [3] 60.8 µM
inactive: [4] | [5] | [6] | [7] | [8]

CCCCC(CC)COC(=O)c1ccc(C(=O)OCC(CC)CCCC)c(C(=O)OCC(CC)CCCC)c1 (centres undefined)
inactive: [1] | [2] | [3] | [4] | [6] | [8] | [9] | [10]
active: [1] 36.8 µM

From PubChem BioAssay (EPA / NIEHS)
